Results taken from article PMC5540273 (PLoS ONE, 2017).

Tests used:
Conditions in all cases: concentration: 1 μM, replicates: in singlicate; n = 1
[1] = system: CDC2L2
[2] = system: T1, CDC2L5
T1 construct: gene CDK13

[3] = system: T2, CDK11
T2 construct: gene CDK19

[4] = system: CDK2
[5] = system: CDK3
[6] = system: CDK4-cyclinD1
[7] = system: CDK4-cyclinD3
[8] = system: CDK4
[9] = system: CDK5
[10] = system: CDK7
[11] = system: CDK8
[12] = system: CDK9
[13] = system: CDKL1
[14] = system: CDKL2
[15] = system: CDKL3
[16] = system: CDKL5
[17] = system: CHEK1
[18] = system: CHEK2
[19] = system: CIT
[20] = system: CLK1
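Further: KINOMEscan kinase panel screen.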

Compound | %Inh [1] | %Inh [2] | %Inh [3] | %Inh [4] | %Inh [5] | %Inh [6] | %Inh [7] | %Inh [8] | %Inh [9] | %Inh [10] | %Inh [11] | %Inh [12] | %Inh [13] | %Inh [14] | %Inh [15] | %Inh [16] | %Inh [17] | %Inh [18] | %Inh [19] | %Inh [20]
O=C(O)C(F)(F)F.O=c1[nH]ccc2nc(N[C@@H]3CCNC3)nc(Nc3cc(Cl)cc(Cl)c3)c12 [GSK2188764] | 24% | 0% | 2% | 0% | 30% | 38% | 23% | 13% | 44% | 85% | 0% | 34% | 37% | 24% | 0% | 0% | 100% | 85% | 67% | 82%
COc1ccc(C2=C(Nc3cccc(O)c3)C(=O)NC2=O)cc1 [SB-390766] | 0% | 0% | 93.8% | 98.3% | 42% | 20% | 9% | 35% | 0% | 0% | 0% | 0% | 0% | 7% | 32% | 3% | 2% | 0% | 4% | 86%
Nc1ncc(-c2cn[nH]c2)c2scc(-c3ccc4c(c3)CCN4C(=O)Cc3ccccc3)c12 [GSK2593067] | 0% | 0% | 23% | 0% | 2% | 0% | 0% | 0% | 0% | 0% | 37% | 0% | 0% | 28% | 0% | 0% | 0% | 0% | 0% | 40%
Cc1ccc(-c2ccc3occ(-c4ccc(S(C)=O)cc4)c3c2)nn1 (centres unmarked) | 0% | 24% | 29% | 36% | 4% | 0% | 0% | 0% | 0% | 0% | 0% | 0% | 35% | 0% | 13% | 0% | 0% | 11% | 0% | 0%
COC(=O)Nc1nc2ccc(Oc3ccc(CC(=O)Nc4cc(C(F)(F)F)ccc4F)cc3)cc2[nH]1 [GW680903] | 8% | 0% | 0% | 0% | 11% | 27% | 4% | 10% | 0% | 0% | 0% | 0% | 2% | 14% | 0% | 0% | 0% | 20% | 68% | 24%
CN(c1ccc(NC(=O)N2CCN(CCCN3CCOCC3)CC2)cc1)c1ccnc(Nc2ccc(CS(C)(=O)=O)cc2)n1.Cl [GW830899] | 1% | 0% | 0% | 0% | 18% | 0% | 0% | 0% | 0% | 0% | 44% | 0% | 100% | 9% | 0% | 0% | 0% | 0% | 16% | 7%
Cc1cccc(Nc2nc(NCCN)ncc2C(N)=O)c1 [GSK1292139] | 18% | 0% | 0% | 0% | 5% | 0% | 6% | 35% | 0% | 24% | 37% | 0% | 0% | 7% | 0% | 0% | 82% | 75% | 80% | 23%
CN(C)CCOc1ccc(-c2cc(-c3ccc(Cl)c(O)c3)c(-c3ccncc3)[nH]2)cc1.Cl.Cl [SB-684387] | 14% | 0% | 6% | 0% | 0% | 9% | 15% | 39% | 0% | 21% | 38% | 18% | 28% | 39% | 0% | 0% | 7% | 33% | 90.8% | 32%
CN(c1ccc2c(c1)nc(NCc1ccccc1)n2C)c1ccnc(Nc2ccc(CS(C)(=O)=O)cc2)n1.Cl [GW811603] | 80% | 49% | 24% | 0% | 0% | 35% | 0% | 34% | 0% | 20% | 79% | 15% | 20% | 0% | 16% | 9% | 0% | 0% | 55% | 31%
Cc1cccc(Nc2nc(N[C@H]3CCCC[C@H]3N)ncc2C(N)=O)c1.Cl [GSK986310] | 11% | 0% | 24% | 0% | 24% | 0% | 1% | 0% | 5% | 48% | 0% | 17% | 9% | 28% | 0% | 0% | 57% | 1% | 66% | 42%
Cc1ccc(Nc2ccnc(Nc3ccc(C)c(F)c3)n2)cc1O.Cl [GW582868] | 0% | 0% | 6% | 0% | 0% | 0% | 5% | 0% | 0% | 0% | 0% | 0% | 9% | 40% | 0% | 0% | 0% | 0% | 28% | 13%
Cc1ccc(NC(=O)c2ccnc(N3CCCCC3)c2)cc1-c1ccc(C(=O)NCC2CC2)cc1 [GW775610] | 0% | 0% | 0% | 36% | 0% | 20% | 0% | 0% | 8% | 0% | 39% | 1% | 9% | 33% | 0% | 75% | 0% | 39% | 38% | 11%
Cl.Cl.NCC(NC(=O)c1cc(-c2cccnc2)c(-c2ccnc3[nH]ccc23)s1)c1ccccc1 (centres unmarked) [GSK1323434] | 9% | 0% | 8% | 3% | 26% | 39% | 0% | 79% | 0% | 50% | 43% | 1% | 66% | 23% | 0% | 0% | 0% | 55% | 100% | 71%
Cc1ccccc1CC(=O)N1CCc2cc(-c3cn(C)c4ncnc(N)c34)ccc21 [GSK2603346] | 3% | 0% | 81% | 6% | 2% | 0% | 0% | 29% | 0% | 0% | 83% | 0% | 0% | 17% | 0% | 0% | 18% | 0% | 32% | 15%
Nc1cccc(-c2ccc3c(N)n[nH]c3c2)c1 [GSK2193613] | 16% | 0% | 8% | 1% | 0% | 13% | 0% | 0% | 0% | 15% | 42% | 3% | 19% | 23% | 0% | 0% | 0% | 6% | 30% | 43%
N#Cc1cnc2cc(-c3cnc(CNCCN4CCOCC4)s3)ccc2c1Nc1ccc(Oc2ccccc2)cc1 [GW664114] | 6% | 0% | 0% | 0% | 7% | 0% | 4% | 10% | 0% | 15% | 10% | 0% | 0% | 61% | 0% | 29% | 0% | 82% | 22% | 40%
COc1cccc(-c2nc(-c3ccccc3)[nH]c2-c2ccncc2)c1 [SB-610250] | 0% | 0% | 22% | 2% | 24% | 0% | 7% | 0% | 0% | 0% | 30% | 0% | 20% | 23% | 0% | 8% | 0% | 0% | 47% | 29%
CS(=O)(=O)c1cccc(CNc2nc(Nc3ccc4c(c3)CCC(=O)N4)ncc2C(F)(F)F)c1 | 0% | 0% | 0% | 30% | 12% | 0% | 0% | 6% | 22% | 80% | 0% | 8% | 23% | 37% | 10% | 0% | 0% | 0% | 37% | 46%
CC(C)c1nc(-c2ccc(F)c(NS(=O)(=O)c3c(F)cccc3F)c2)c(-c2ccnc(Nc3ccc(N4CCOCC4)nc3)n2)s1 [GSK1804250] | 0% | 0% | 2% | 95.5% | 35% | 26% | 0% | 87% | 51% | 10% | 28% | 1% | 22% | 99.3% | 0% | 88% | 0% | 49% | 81% | 7%
